Reference: the supplement of paper PMC6522484
± gives the standard deviation of the averaged measurements.

What was measured:
DLD1 [1] = test: cell viability (CellTiter-Glo) relative to plate median (fraction of plate median); higher = more viable cells; conditions: 5 µM; treatment time 24 h; reporter: 7TFP
Summary of the method: (§1)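 Each entry is a luminescence signal normalised to the plate median, averaged over independent replicates. The replicate count was two, and the cells were colorectal cancer lines with stable lentiviral TCF/Wnt firefly luciferase reporters exposed to library compounds at a final 5 µM for 24 h. Firefly luciferase and CellTiterGlo were measured on parallel plates.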

HCT116 = test: as above; conditions: 5 µM; treatment time 24 h; reporter: TCF4/Wnt
Summary of the method: as §1

SW480 [2] = test: as above; conditions: 5 µM; treatment time 24 h; reporter: 7TFP
Summary of the method: as §1

DLD1 [3] = test: TCF/Wnt firefly luciferase reporter signal relative to plate median (fraction of plate median); higher = higher Wnt reporter signal; conditions: 5 µM; treatment time 24 h; reporter: 7TFP
Summary of the method: as §1

SW480 [4] = test: as above; conditions: 5 µM; treatment time 24 h; reporter: 7TFP
Summary of the method: as §1

| SMILES | cell viability (DLD1 [1]) | cell viability (HCT116) | cell viability (SW480 [2]) | TCF/Wnt firefly luciferase reporter signal (DLD1 [3]) | TCF/Wnt firefly luciferase reporter signal (SW480 [4]) |
| --- | --- | --- | --- | --- | --- |
| CCOC(=O)C(=O)C1(C(=O)OCC)Oc2cc(OC)cc(OC)c2C(=O)C1c1ccccc1 (stereo not given) | 0.978 ± 0.03 | 0.951 ± 0.23 | 1.01 ± 0.13 | 0.939 ± 0.083 | 1.02 ± 0.069 |
| OCC(S)CS (stereo not given) | 0.884 ± 0.063 | 0.956 ± 0.018 | 0.944 ± 0.032 | 0.921 ± 0.057 | 0.936 ± 0.066 |
| CC(=O)Oc1cc(C)c2c(c1C=O)Oc1c(c(C)c(OC(C)=O)c3c1C(OC(C)=O)OC3=O)OC2=O (stereo not given) | 1.025 ± 0.0071 | 0.949 ± 0.039 | 1.04 ± 0.063 | 0.875 ± 0.084 | 1.01 ± 0.099 |
| COc1cc(OC)c(C(C)=O)c(O)c1C | 0.992 ± 0.026 | 0.977 ± 0.1 | 1.045 ± 0.0071 | 0.94 ± 0.11 | 0.885 ± 0.016 |
| Cc1cc(C(C)(C)C)cc(C)c1CC1=NCCN1 | 1.095 ± 0.0071 | 1.06 ± 0.035 | 1.07 ± 0.057 | 0.9565 ± 0.0064 | 0.991 ± 0.098 |
